# Measurements published in PubChem BioAssay (Tox21).
# Records with an inconclusive call do not appear. Where a call stands in place of a potency, no number is given. Calls of active or inactive are those of the source. Calls come from the whole dose curve; as a rule, active = well fitted curve in the direction sought with a large enough effect in the repeat runs; inconclusive = weak or mixed curves; inactive = no such curve, though single readings can be large; an effect the other way counts as inactive or inconclusive.
# Assay: Caspase-3/7 induction in CHO-K1 cells by small molecules, qHTS cell viability counter screen (AID 1346979); note: nearly all actives have a fitted effect of over 35% in size; note: potency is the fitted concentration of half-maximal effect
# Conditions: CellTiter-Fluor fluorescence, 17 h; series mostly up to 92.4 µM
# How it was run: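 Cytotoxicity counter screen: CellTiter-Fluor added to compound-treated wild-type CHO-K1 cells at 16 h (37C, 5% CO2), fluorescence measured 1 h later; same wells as caspase-3/7 measurement.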
row,Structure (SMILES),Potency
1,CN(Cc1cc(Br)cc(Br)c1N)C1CCCCC1,inactive
2,Cc1ccc2ccc3cccc4ccc1c2c34,inactive
3,CCC(C)c1cc([N+](=O)[O-])cc([N+](=O)[O-])c1OC(=O)OC(C)C (stereo not given),61.1 µM (active)
4,CC(=O)Nc1ccc(O)cc1,inactive
5,O=C1c2c(O)ccc([N+](=O)[O-])c2C(=O)c2c([N+](=O)[O-])ccc(O)c21,12.1 µM (active)
6,COC(=O)[C@]1(C)CCC[C@@]2(C)[C@H]1CC=C1C=C(C(C)C)CC[C@@H]12,inactive
7,Cc1c(-c2ccc(O)cc2)n(Cc2ccc(OCCN3CCCCCC3)cc2)c2ccc(O)cc12,29.8 µM (active)

# Assay: Caspase-3/7 induction in CHO-K1 cells by small molecules, qHTS assay (AID 1346980); note: nearly all actives have a fitted effect of over 15% in size
# Conditions: CHO-K1 caspase-3/7 induction, Caspase-Glo luminescence, 17 h; series mostly up to 92.4 µM
# How it was run: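 Luminescent Caspase-Glo 3/7 read (30min, room temperature) quantified apoptosis induction. Cells were wild-type CHO-K1, treated with compound for 17hr at 37 C and 5% CO2.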
Structure (SMILES),Potency,caspase-3/7 activation
Oc1ccc(-c2ccccc2)c(Cl)c1,inactive,
COc1ccccc1OCCNCC(O)COc1cccc2[nH]c3ccccc3c12 (stereo not given),inactive,
O=C(O)CCn1c2c(c3ccccc31)C[C@H](NS(=O)(=O)c1ccc(F)cc1)CC2,inactive,
c1cc(OCC2CO2)cc(OCC2CO2)c1 (stereo not given),inactive,
C=CC(=O)OCC(O)COc1ccccc1 (stereo not given),inactive,
COc1cc(C(C)C)c2c(c1)S(=O)(=O)N(COc1cc(=O)n3cccc(OCCN4CCCCC4)c3n1)C2=O,,-0.224% [at 19 µM] (inactive)
CCN(CC)c1ccc(N)cc1,inactive,
C=C/C=C/C=C/CCCCC,,0.387% [at 19 µM] (inactive)
CCCCCCCCCCCCCOP(=O)(O)O,inactive,
CC(C)N=C(N)/N=C(\N)Nc1ccc(Cl)cc1,inactive,
O=C1C=CC(=O)N1c1ccccc1,inactive,
C=CC(C)C#N (stereo not given),inactive,
CCCCCCCC/C=C\CCCCCCCC(=O)OCCOC(=O)CCCCCCC/C=C\CCCCCCCC,inactive,
